In PubChem BioAssay (Tox21):
Where “and” joins values, the source holds several entries; their conditions need not be identical. Equal entries are not always repeated. Results filed as inconclusive are left out. Where a call stands in place of a potency, no number is given. Where a structure was tested more than once in an assay, its records may differ in their call. Calls of active or inactive are those of the source. Unless noted, the call rests on the fitted dose curve; in most records, active means well fitted curve in the direction sought with a large enough effect in the repeat runs; inconclusive means weak or mixed curves; inactive means no such curve, though single readings can be large; an effect the other way counts as inactive or inconclusive.

What was measured:
[1] = A CellTox Green Cytotoxicity Assay to monitor cytotoxicity in HepG2 cells - 8 hour (AID 1224890); further: nearly all actives have a fitted effect of over 45% in size
Method in brief: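 Read-out is fluorescence of a cyanine dye excluded from live cells that stains DNA of dead HepG2 cells, with signal proportional to cytotoxicity. Plates were read at 0, 8, 16, 24, 32 and 40 h after compound addition.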

[2] = qHTS assay to identify small molecule antagonists of the estrogen receptor alpha (ER-alpha) signaling pathway using the BG1 cell line in the presence of 0.1 nM 17-beta-estradiol - cell viability counter screen (AID 1259241); further: nearly all actives have a fitted effect of over 40% in size
Method in brief: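 Following 5 days in phenol red-free medium with charcoal-stripped serum, VM7Luc4E2 cells received test compounds alongside 0.1 nM 17beta-estradiol (final) at 37C for 22 hr. Live cells were then quantified via protease-substrate fluorescence.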

[3] = qHTS assay to identify small molecule antagonists of the androgen receptor (AR) signaling pathway using the MDA cell line in the presence of 0.5 nM R1881 - cell viability counter screen (AID 1259242); further: nearly all actives have a fitted effect of over 45% in size
Method in brief: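 Counter screen for cytotoxicity run in the same wells as the AR antagonist reporter screen: MDA-kb2 cells were treated 16 hr with test compounds and 0.5 nM R1881, then live-cell protease activity was measured by fluorescence.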

[4] = target: Estrogen receptor (Homo sapiens) (UniProt P03372); assay: qHTS assay to identify small molecule antagonists of the estrogen receptor alpha (ER-alpha) signaling pathway using the BG1 cell line in the presence of 0.1 nM 17-beta-estradiol (AID 1259244); further: nearly all actives have a fitted effect of over 50% in size; further: potency means the concentration at half of the fitted maximal effect
Sequence of Estrogen receptor (Homo sapiens) (P03372 whole entry, looked up): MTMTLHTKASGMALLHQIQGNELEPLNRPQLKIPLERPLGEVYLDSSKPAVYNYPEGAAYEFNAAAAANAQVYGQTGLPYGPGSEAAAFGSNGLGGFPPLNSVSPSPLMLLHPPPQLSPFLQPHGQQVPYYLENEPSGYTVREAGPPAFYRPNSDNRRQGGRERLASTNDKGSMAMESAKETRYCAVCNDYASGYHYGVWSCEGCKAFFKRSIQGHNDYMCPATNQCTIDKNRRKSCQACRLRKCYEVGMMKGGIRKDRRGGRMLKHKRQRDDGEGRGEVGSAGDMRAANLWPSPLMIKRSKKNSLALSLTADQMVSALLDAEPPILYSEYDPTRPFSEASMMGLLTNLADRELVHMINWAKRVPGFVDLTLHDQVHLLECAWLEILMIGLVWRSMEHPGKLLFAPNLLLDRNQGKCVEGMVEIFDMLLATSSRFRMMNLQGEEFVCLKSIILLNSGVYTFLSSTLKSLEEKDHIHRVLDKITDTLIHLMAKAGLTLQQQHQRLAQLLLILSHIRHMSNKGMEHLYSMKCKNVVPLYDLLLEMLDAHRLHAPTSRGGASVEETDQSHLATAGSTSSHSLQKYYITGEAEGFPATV
Method in brief: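 Cells: VM7Luc4E2, endogenous ER-alpha, 4x ERE-luc stable. Pre-culture 5 d, phenol red-free, charcoal-stripped FBS. Plated 24 h, compound + E2 0.1 nM final, 22 h 37C/5% CO2. Readout ONE-Glo luminescence.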

[5] = qHTS assay to identify small molecule phospholipidosis (PLD) inducers (AID 1259344; active means well fitted curve in the direction sought with a large enough effect; an effect the other way counts as inactive or inconclusive)
Method in brief: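 HepG2 cells on collagen I, attached 4 h at 37 C, were co-treated with compound and LipidTOX Red dye for 24 h at 37 C, then fixed with paraformaldehyde plus Hoechst 33342 and imaged by high-content microscopy for phospholipid accumulation.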

[6] = qHTS assay to identify small molecule HDAC inhibitors (AID 1259364); further: nearly all actives have a fitted effect of over 45% in size; further: potency means the concentration at half of the fitted maximal effect
Method in brief: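 Luminescence from a cell-permeant luminogenic class I/II HDAC substrate reports endogenous deacetylase activity in intact HCT-116 cells treated with compounds for 2 h.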

[7] = qHTS assay to identify small molecule agonists of the sonic hedgehog signaling (Shh) pathway - cell viability counter screen (AID 1259366); further: nearly all actives have a fitted effect of over 50% in size; further: potency means the concentration at half of the fitted maximal effect
Method in brief: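 Compounds in DMSO were pin-transferred onto 3T3 Gli1-Luc cells that had settled 4hr; plates then stood 24hr at 37C and 5% CO2. One hour before the end, CellTiter-Fluor was added and fluorescence recorded.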

[8] = qHTS assay to identify small molecule antagonists of the sonic hedgehog signaling (Shh) pathway - cell viability counter screen (AID 1259367); further: nearly all actives have a fitted effect of over 55% in size; further: potency means the concentration at half of the fitted maximal effect
Method in brief: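 NIH/3T3-derived Gli1-Luc reporter cells (2,000 per well) rested 4 hr at 37 C, then received DMSO compounds plus conditioned medium. After 23 hr of treatment, CellTiter-Fluor was added for 1 hr at 37C and fluorescence read.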

[9] = target: Androgen receptor (Homo sapiens) (UniProt P10275); assay: qHTS assay to identify small molecule antagonists of the androgen receptor (AR) signaling pathway using the MDA cell line in the presence of 0.5 nM R1881 (AID 1259243); further: nearly all actives have a fitted effect of over 50% in size; further: potency means the concentration at half of the fitted maximal effect
Sequence of Androgen receptor (Homo sapiens) (P10275 whole entry, looked up): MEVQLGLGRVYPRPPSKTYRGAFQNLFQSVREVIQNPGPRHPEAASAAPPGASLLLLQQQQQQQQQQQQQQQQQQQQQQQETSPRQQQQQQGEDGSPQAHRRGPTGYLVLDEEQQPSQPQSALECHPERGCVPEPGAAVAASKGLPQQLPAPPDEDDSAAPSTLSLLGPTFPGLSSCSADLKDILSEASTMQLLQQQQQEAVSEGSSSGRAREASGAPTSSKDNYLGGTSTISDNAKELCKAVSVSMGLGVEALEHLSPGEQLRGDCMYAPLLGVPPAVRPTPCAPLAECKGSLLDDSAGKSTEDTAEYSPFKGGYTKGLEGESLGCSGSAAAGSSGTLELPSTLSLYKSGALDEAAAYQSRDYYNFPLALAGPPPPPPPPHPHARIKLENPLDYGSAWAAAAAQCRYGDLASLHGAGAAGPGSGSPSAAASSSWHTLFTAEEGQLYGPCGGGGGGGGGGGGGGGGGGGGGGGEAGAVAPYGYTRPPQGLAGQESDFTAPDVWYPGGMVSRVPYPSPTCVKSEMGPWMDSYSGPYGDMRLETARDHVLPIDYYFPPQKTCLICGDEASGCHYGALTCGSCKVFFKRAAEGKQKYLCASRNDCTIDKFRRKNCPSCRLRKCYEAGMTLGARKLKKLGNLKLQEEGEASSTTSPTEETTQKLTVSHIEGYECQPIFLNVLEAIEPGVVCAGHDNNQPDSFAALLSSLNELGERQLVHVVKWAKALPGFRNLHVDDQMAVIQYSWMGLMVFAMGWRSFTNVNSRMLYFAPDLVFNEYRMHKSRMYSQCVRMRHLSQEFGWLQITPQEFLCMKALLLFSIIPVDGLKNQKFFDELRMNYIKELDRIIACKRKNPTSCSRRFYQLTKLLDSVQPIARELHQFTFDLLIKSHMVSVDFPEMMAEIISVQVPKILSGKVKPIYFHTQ
Method in brief: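 Luciferase luminescence is the read-out: compounds are tested for suppressing 0.5 nM R1881-driven MMTV reporter activity in MDA-kb2 cells after 16 hr at 37C.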

[10] = qHTS assay to identify small molecule HDAC inhibitors - cell viability counter screen (AID 1259365); further: series mostly up to about 92 µM; nearly all actives have a fitted effect of over 50% in size
Method in brief: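 HCT-116 wild-type, overnight attachment; 2hr drug exposure, 37C; CellTiter-Glo luminescent ATP readout after 30min RT.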

Row | Structure (SMILES) | Potency [1] | Potency [2] | Potency [3] | Potency [4] | outcome [5] | Potency [6] | Potency [7] | Potency [8] | Potency [9] | Potency [10]
1 | CCC1(C)CC(=O)NC1=O (stereo not given) | inactive | inactive | inactive | inactive | inactive | inactive | inactive | inactive | – | –
2 | O=C(CCC1CCN(Cc2ccccc2)CC1)c1ccc2c(c1)NCCCC2 | inactive | inactive | inactive | 26.6 µM (active) | inactive | inactive | inactive | inactive | 29.8 µM (active) | inactive
3 | CCC(C(=O)OCCN(CC)CC)c1ccccc1 (stereo not given) | inactive | inactive | inactive | inactive | inactive | inactive | inactive | inactive | inactive | inactive
4 | O=[N+]([O-])c1cccc(S(=O)(=O)NCCNS(=O)(=O)c2cccc([N+](=O)[O-])c2)c1 | inactive | inactive | inactive | inactive | inactive | inactive | inactive | inactive | inactive | –
5 | Cc1oncc1C(=O)Nc1ccc(C(F)(F)F)cc1 | inactive | inactive | inactive | inactive | inactive | 2.43 µM (active) and 1.88 µM (active) | inactive | 61.1 µM (active) and inactive | – | inactive
6 | COc1cc2[nH]c(=O)[nH]c(=O)c2cc1OC | inactive | inactive | inactive | inactive | inactive | inactive | inactive | – | – | inactive
7 | CCCOC(=O)c1ccc(C(=O)OCCC)nc1 | inactive | inactive | inactive | inactive | – | – | inactive | inactive | inactive | inactive
8 | CN1C(=O)CC(C)(c2ccccc2)C1=O (stereo not given) | inactive | inactive | inactive | inactive | inactive | inactive | inactive | inactive | – | inactive
9 | CCN(CC)CCNC(=O)c1ccc(NC(C)=O)cc1 | inactive | inactive | inactive | inactive | inactive | – | inactive | inactive | inactive | inactive
10 | CCCCC1C(=O)N(c2ccccc2)N(c2ccc(O)cc2)C1=O (stereo not given) | inactive | inactive | inactive | – | inactive | – | 13.3 µM (active) | 16.8 µM (active) | 26.6 µM (active) | –
11 | CC(C)(O)c1ccccc1CC[C@@H](SCC1(CC(=O)O)CC1)c1cccc(/C=C/c2ccc3ccc(Cl)cc3n2)c1 | inactive | inactive | inactive | inactive | inactive | inactive | inactive | inactive | – | inactive
12 | c1cc[c]([Bi]([c]2ccccc2)[c]2ccccc2)cc1 | inactive | inactive | inactive | inactive | – | inactive | – | – | – | inactive
13 | CCc1cccc(N(C)C(N)=Nc2cccc3ccccc23)c1 | inactive | inactive | inactive | – | inactive | – | inactive | – | inactive | –
14 | O=C(CCCCCCC(=O)Nc1ccccc1)NO | inactive | inactive | inactive | 3.35 µM (active) | inactive | – | – | – | – | –
15 | CCCCCC=CCC=CCCCCCCCC(=O)OCC | inactive | inactive | inactive | inactive | inactive | inactive | inactive | inactive | – | inactive
16 | O=C(O)c1c(O)c(-c2ccccc2)nc2ccccc12 | inactive | inactive | inactive | inactive | – | inactive | inactive | inactive | inactive | inactive
17 | CC1=C(C=O)C(C)(C)CCC1 | inactive | inactive | inactive | inactive | – | inactive | inactive | inactive | – | –
18 | CCC(C)(C)C1CCC(O)CC1 (stereo not given) | inactive | inactive | inactive | inactive | – | inactive | inactive | inactive | – | inactive
19 | O=C(CCCN1CCC(O)(c2ccc(Br)cc2)CC1)c1ccc(F)cc1 | inactive | inactive | inactive | inactive | – | inactive | inactive | inactive | – | –
20 | O=C(O)c1cccnc1C(=O)O | inactive | inactive | inactive | inactive | – | inactive | inactive | – | – | inactive
21 | CCC(C)(O)CCC=C(C)C (stereo not given) | inactive | inactive | inactive | inactive | – | inactive | inactive | – | – | inactive
22 | CC(=O)OCC(=O)[C@H]1CC[C@H]2[C@@H]3CCC4=CC(=O)CC[C@]4(C)[C@H]3CC[C@]12C | inactive | inactive | inactive | inactive | – | inactive | inactive | inactive | – | inactive
